Inconclusive results are not listed. Active and inactive are the calls of the source. The calls were made as follows: active = hit-call score of the fitted dose curve at least 0.9, where 1 is the maximum; inconclusive = response in the unintended direction; inactive = score below 0.9.
Experiment: ACEA_AR_antagonist_AUC_viability: ACEA Biosciences xCELLigence Real-Time Cell Analysis on Androgen Receptor Antagonism for Viability (AID 2283776);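 also: area under impedance growth curve at 80 h after dosing as viability; hits lower the growth signal relative to DMSO meaning cytotoxicity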
Method: ACEA_AR_antagonist is a cell-based, single-readout assay that uses 22Rv1, a human prostate cancer cell line, with measurements taken at 80 hours after chemical dosing in a 384-well plate, although TO5 and TO6 (mc0.srcf) used a 96-well plate. Differences in plate size can be ignored given data normalization.ACEA_AR_80hr is one of two assay component(s) measured or calculated from the […] assay. It is designed to make measurements of real-time cell-growth kinetics, a form of growth reporter, as detected with electrical impedance signals by Real-Time Cell Electrode Sensor (RT-CES) technology.Data from the assay component ACEA_AR_antagonist_AUC_viability was analyzed in the positive analysis fitting direction relative to DMSO as the negative control and baseline of activity. Using a type of growth reporter, loss-of-signal activity can be used to understand changes in the viability. Furthermore, this assay endpoint can be referred to as a secondary readout, because this assay has produced multiple assay endpoints where this one serves a viability function. To generalize the intended target to other relatable targets, this assay endpoint is annotated to the cell cycle intended target family, where the subfamily is cytotoxicity.
The xCELLigence system Multi-E-Plate stations were used to measure the time-dependent response to chemicals. Each compound was tested in an eight-point, 1:4 serial dilution series starting at a maximum final concentration of 100 uM. A maximum starting concentration of 0.5% DMSO was present in the 100 uM chemical samples and was diluted along with the test article dilution series. The screen was performed in biological duplicate using two separate, 96-well, E-Plates 96 for each dilution series (n = 2). Positive controls (MG132 and testosterone) and a negative control (assay media) were tested in quadruplicate on each testing plate. Then, 0.5% and 0.125% DMSO were tested in duplicates in each plate to serve as solvent controls for the 2 highest concentrations of testing compounds: 100 uM and 25 uM. Reference compounds were tested with 8 concentrations with 1:5 serial dilutions. All screening was carried out by ACEA Biosciences, Inc. (San Diego, CA). 22Rv1 cells purchased from ATCC were maintained in media supplemented with 10% fetal bovine serum (FBS). Before screening, 22Rv1 cells were preconditioned in assay medium. Cells were then detached and seeded in E-Plates 96 in assay medium. After overnight monitoring of growth once every hour, compounds were added to […] cells and remained in the medium until the end of the experiment. Cellular responses were then recorded once every 5 min for the first 5 h, and once every hour for an additional 100 h.

Compound	AC50	outcome
O=c1c(O)c(-c2ccc(O)cc2)oc2cc(O)cc(O)c12	4.77 µM (active)	–
CCCCCCCC/C=C\CCCCCCCC(=O)OCC	–	inactive
CCOC(=O)[C@@H](C)Oc1ccc(Oc2nc3ccc(Cl)cc3o2)cc1	–	inactive
C=C(C)[C@@H]1CC=C(C)C(=O)C1	–	inactive
CCCCCC(C)=O	–	inactive
O=P(O)(O)O	8.69 µM (active)	–
Nc1ccc2cc(S(=O)(=O)O)cc(O)c2c1N=Nc1ccccc1C(F)(F)F	–	inactive
CCCCCCCCCCCC(=O)OCC(O)CO (stereo not given)	–	inactive
ON=C1CCCCC1	–	inactive
Cc1ccc(S(=O)(=O)Oc2ccc(N=Nc3ccc(-c4ccc(N=Nc5c(O)ccc6cc(S(=O)(=O)O)cc(S(=O)(=O)O)c56)c(C)c4)cc3C)cc2)cc1	2.55 µM (active)	–
Nc1ccc(N)c2c1C(=O)c1ccccc1C2=O	12.7 µM (active)	–
CCOC(=O)c1ccc(N)cc1	–	inactive
O=C1NC2NC(=O)NC2N1 (stereo not given)	–	inactive
CCCCCCCCCCCCCCN(CCO)CCO	28.4 µM (active)	–
CC(C)CCCCCCc1ccc(OCCOCCO)cc1	–	inactive
CC(C)c1ccccc1O	–	inactive
C#CC(C)(O)CC(C)C (stereo not given)	–	inactive
CCCCCCCCCCCCCC(=O)OCC(O)CO (stereo not given)	–	inactive
COC(=O)c1ccc(C)cc1C1=NC(C)(C(C)C)C(=O)N1 (stereo not given) (tested in a mixture with another compound)	–	inactive
C=C[Si]1(C)O[Si](C)(C=C)O[Si](C)(C=C)O[Si](C)(C=C)O1 (stereo not given)	–	inactive

Compound	AC50	outcome
BrCc1cccc(Oc2ccccc2)c1	–	inactive
CCCCC(CC)COC(C)=O (stereo not given)	–	inactive
CC(C)CCCCCCCCCCCCCCC(=O)O	–	inactive
OCC(O)c1ccccc1 (stereo not given)	–	inactive
CCc1cc(Cc2cc(CC)cc(C(C)(C)C)c2O)c(O)c(C(C)(C)C)c1	22.9 µM (active)	–
O=C(c1ccccc1)C(O)c1ccccc1 (stereo not given)	–	inactive
CC1CCC(C(C)C)C(O)C1 (stereo not given)	–	inactive
CC(=O)O[C@@H]1CC2CCC1(C)C2(C)C (stereo not given in full)	–	inactive
C=CC(=O)OCCCC	–	inactive
CCC1(C)NC(=O)NC1=O (stereo not given)	–	inactive
Cc1ccc(S(N)(=O)=O)cc1	–	inactive
CCCCCCCC(=O)OCC(O)CO (stereo not given)	–	inactive
CCc1ccc(O)cc1	–	inactive
O=[N+]([O-])c1ccc(O)cc1C(F)(F)F	12.9 µM (active)	–
O=Cc1ccccc1S(=O)(=O)O	–	inactive
CN1C(=O)c2ccccc2C1=O	–	inactive
COS(=O)(=O)O	–	inactive
CCCCCCCCC=CCCCCCCCC1=NCCN1CCO	–	inactive
O=C1OC[C@H](Cc2cccc(O)c2)[C@H]1Cc1cccc(O)c1	8.21 µM (active)	–
CCCCCCCCc1ccc(S(=O)(=O)O)cc1	–	inactive
